NIH3T3 tox = kills NIH 3T3 cells; NIH 3T3 viability, CellTiter-Glo ATP luminescence, 48-72 h; Potency, µM (doses to about 96.7 µM), most hits filed as inhibitors; hit rate 4.3% among 94,000; further: nearly all actives have a fitted effect of over 55% in size
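First NIH 3T3 cells are plated at 400 cells/well; next compound is pinned in; then plates incubate 48 or 72 hr at 37 °C; finally CellTiter-Glo is added and luminescence read after 10 min.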
FLuc inh = inhibitors of firefly (Photinus pyralis) luciferase. P08659. purified P. pyralis luciferase, luminescence, biochemical. Potency, µM (doses to about 115 µM), most hits filed as inhibitors. hit rate 2.5% among 76,000. AID 1347043; further: nearly all actives have a fitted effect of over 65% in size
Target sequence (P08659 whole entry, looked up): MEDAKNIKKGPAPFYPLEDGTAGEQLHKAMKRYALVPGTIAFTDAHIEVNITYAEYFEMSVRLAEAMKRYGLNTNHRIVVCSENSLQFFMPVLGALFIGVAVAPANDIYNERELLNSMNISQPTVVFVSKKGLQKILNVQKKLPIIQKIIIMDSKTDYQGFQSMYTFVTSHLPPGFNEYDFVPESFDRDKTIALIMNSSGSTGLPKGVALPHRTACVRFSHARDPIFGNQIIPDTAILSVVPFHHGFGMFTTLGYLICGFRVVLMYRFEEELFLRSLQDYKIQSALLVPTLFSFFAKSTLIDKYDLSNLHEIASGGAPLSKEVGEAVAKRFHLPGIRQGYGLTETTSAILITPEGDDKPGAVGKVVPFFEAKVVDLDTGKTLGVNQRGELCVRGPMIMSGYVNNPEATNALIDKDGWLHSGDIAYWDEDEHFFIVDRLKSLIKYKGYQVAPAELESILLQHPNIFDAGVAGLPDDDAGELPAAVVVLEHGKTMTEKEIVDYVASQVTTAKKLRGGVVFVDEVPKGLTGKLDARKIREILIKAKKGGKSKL
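Inhibitors were tested against purified firefly luciferase in a biochemical, low-substrate format (both substrates at 10uM) and luminescence measured with a CCD imager.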
GPT2 inh = GPT2 alanine aminotransferase inhibition. Q8TD30. Recombinant GPT2, coupled pyruvate oxidase/HRP Amplex Red fluorescence. AID 1671188. Potency, µM (highest dose often 57.7 µM), actives largely listed as inhibitors. hit rate 0.25% among 100,000; further: nearly all actives have a fitted effect of over 60% in size
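Fluorescence read-out: pyruvate from GPT2 turnover coupled to pyruvate oxidase, HRP and Amplex Red (0.2mM ThPP, 0.2U/mL PO and HRP, 50uM Amplex final). Substrates 250uM a-KG, 2mM L-alanine; enzyme 10ng/uL; 30 min RT.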
HEK293 tox = HEK 293 cell cytotoxicity; AID 1345083; Potency, µM (highest dose often 115 µM), hits mostly inhibitors; HEK 293 viability, ATP luminescence (CellTiter-Glo), 48-72 h; hit rate 6.6% among 94,000; further: nearly all actives have a fitted effect of over 60% in size
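Luminescence from cellular ATP, measured with CellTiter-Glo, indicates HEK 293 viability. Cells plated at 250 cells/well are treated with compound for 48 or 72 hr at 37 degree Celsius before reagent addition.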
hNpr1 antagonist = blocks ANP-stimulated signaling of human Npr1 receptor; P16066; HEK293 hNpr1 GloSensor cGMP, ANP-stimulated luminescence; Potency, µM (doses to about 46.3 µM), hits mostly inhibitors; hit rate 1.6% among 76,000; calls by dose curve; further: nearly all actives have a fitted effect of over 60% in size
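HEK293 cells stably expressing human Npr1 and cGMP GloSensor pGS-40F, loaded 2 h with 2% GloSensor reagent, given compound 30 min at room temperature. Luminescence read before and 20 min after 0.1 nM hNppA.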
A number is an active result; n = inactive; u = inconclusive; x = no result shown; ! = repeats disagree. An excerpt weighted towards active compounds, which were near 10% of everything screened. Unless noted, the call rests on the fitted dose curve; in most records, active means well fitted curve in the direction sought with a large enough effect; inconclusive means small, poorly fitted or top-dose-only effect, or another doubt; inactive means no such curve, though single readings can be large; an effect the other way counts as inactive or inconclusive.

SMILES	NIH3T3 tox	FLuc inh	GPT2 inh	HEK293 tox	hNpr1 antagonist
C[C@H](NC(=O)C[C@@H]1c2nc(NC(=O)c3ccc(F)cc3)sc2C[C@@H]2[C@](C)(CO)[C@H](O)CC[C@]21C)c1ccccc1	u	n	u	32µM	n
O=C(O)[C@H]1C[C@]2(CCCCNC2=O)N(C(=O)CCc2ccccc2)[C@H]1c1ccco1	u	x	x	n	x
COCCNC(=O)[C@@H]1CCC[C@@H](NCc2cccnc2)CN(C)C(=O)C1	n	n	n	n	n
COc1ccc(CNC(=O)C2CCN(C(=O)c3ncn4c3COC(c3ccccc3)C4)CC2)cc1 (configuration not stated)	n	15.8µM	n	n	n
O=C(c1cc2cc(F)ccc2[nH]1)N1CCC(CO)(CCCc2ccccc2)CC1	u	n	n	u	n
COc1cccc(C(=O)NC2CCCN(c3cc(-c4ccc(F)cc4)[nH]n3)C2)c1 (configuration not stated)	45µM	u	u	u	n
O=C(CN1C(=O)C(Oc2ccc(F)cc2)C12CCCCC2)NCC1CC1 (configuration not stated)	n	x	n	u	x
O=C(NCCc1ccccc1F)c1ccc2nnc(Cc3ccc(Cl)cc3)n2c1	u	x	n	u	x
Cc1cc(C)cc(-c2ccc(CN3CCCC(N[S+](=O)([O-])c4cccc(C(F)(F)F)c4)C3)cc2)c1 (configuration not stated)	31.6µM	x	n	u	x
O=C(O)C[C@H]1CCC(=O)[C@@H]1C/C=C\CCO	x	x	n	x	x
CC(C)(C)NS(=O)(=O)c1cncc(-c2cc(F)c3nc(N)nn3c2)c1	x	x	n	x	x
O=C(c1ccc(Cl)nc1)N1CCCC(c2nn(-c3ccccn3)c(=O)[nH]2)C1 (configuration not stated)	n	x	n	n	x
COc1ccccc1-n1c(=O)c(C(=O)Nc2ccccc2Cl)nc2cccnc21	n	x	n	n	x
O=C(Cc1cccc(Cl)c1)N1CCCC(C(=O)N2CCC(N3Cc4cccn4C3=O)CC2)C1 (configuration not stated)	n	x	n	n	x
Cc1cc(F)ccc1-c1cccc(COc2cnc3c(ccn3CC(=O)O)c2)c1	n	n	n	u	n
CCOC(=O)C1CCCCN1C(=O)c1oc2c(Cl)cc(C)cc2c1C (configuration not stated)	n	n	n	n	n
CCc1cccc(NC(=O)C2(Cc3ccccc3)CCCCC(=O)N2)c1 (configuration not stated)	n	x	n	u	x
CCOC(=O)[C@H]1C[C@]2(CCCCN(CCOC)C2=O)N(C(=O)Cc2cccs2)[C@H]1c1ccco1	u	x	x	79µM	x
O=C(NC1CCCN(c2ccnc3ccnn23)C1)c1ccccc1 (configuration not stated)	u	x	n	u	x
O=C1NC(=NC2CCCCC2)C2(CCCN(Cc3ccccc3)C2)N1c1cc(F)cc(F)c1 (configuration not stated)	35.5µM	x	n	u	x
O=C(NCCc1ccc(F)cc1)C1CCCCN1Cc1ccc(-c2ccsc2)cc1 (configuration not stated)	32µM	x	n	35µM	x
CCCNC(=O)[C@@H]1Cc2cn(Cc3cccnc3)c3cccc(c23)[C@H](CC(C)C)N1	89µM	n	n	u	n
COc1cccc(C(=O)N2CCc3nc(C(C)C)nc(-c4ccc(O)cc4)c3CC2)c1	u	x	n	n	x
Cn1cccc1CN1CCC(N2C(=O)C(OCC3CC3)C23CCCCC3)CC1 (configuration not stated)	u	n	n	45µM	n
COc1ccc(N2CCN(C(=O)C3CC(=O)N(c4n[nH]c5cccc(F)c45)C3)CC2)cc1 (configuration not stated)	n	n	u	40µM	n
SMILES	NIH3T3 tox	FLuc inh	GPT2 inh	HEK293 tox	hNpr1 antagonist
Cc1ccc(C2Cn3nnc(-c4noc(-c5nn(C)c6ccccc56)n4)c3CO2)cc1 (configuration not stated)	n	n	n	n	n
COc1cccc(-c2cc(C3CCN(S(=O)(=O)c4ccc(C#N)cc4)CC3)[nH]n2)c1	28µM	n	n	28µM	u
Fc1ccccc1CN1CCC[C@H]1c1nc(-c2ccnc(N3CCOCC3)c2)no1	u	n	u	89.1µM	n
Cc1noc(C)c1-c1cc(-c2cccc(F)c2)cn2cncc12	45µM	n	n	u	n
O=C(NCCCc1ccccc1)c1n[nH]c2c1CN(C(=O)c1ccccc1F)CC2	35µM	n	n	u	n
COc1ccc(NC(=O)c2ccc3c(c2)N(C)C2CCCCN2C3=O)cc1OC (configuration not stated)	u	n	n	u	n
CC1(C)[C@H](Cc2cc(CC3CCCCC3)on2)C[C@@H]1NS(C)(=O)=O	u	n	u	71µM	n
CC(c1cccs1)N(C)C(=O)Nc1ccc(Cl)cc1 (configuration not stated)	79.4µM	44.7µM	n	u	n
COC(=O)[C@H]1[C@H]2C[C@H]3c4[nH]c5ccccc5c4CCN3C[C@H]2CC[C@@H]1O	x	x	n	x	x
COc1ccc(NC(=O)c2ccc3c(c2)NC(C)(COc2ccc4[nH]ccc4c2)CO3)cn1 (configuration not stated)	u	n	n	u	n
CCN1CCN(C(=O)c2cc(-c3ccccc3C(F)(F)F)nc3c2cnn3C)CC1	n	x	x	n	x
COc1ccc(CN2C[C@H](O)C[C@H]2c2nc(-c3ccc(C)c(F)c3)no2)cc1	u	35.5µM	n	u	n
COC1C(=O)N(c2cccc(F)c2)C12CCN(C(=O)CC1CCN(C(C)=O)CC1)CC2 (configuration not stated)	n	n	n	n	n
CCOc1ccccc1CN1CCC(C)(c2noc(C3CCOCC3)n2)CC1	n	n	n	n	n
COc1ccccc1Nc1ccnc(N2CCC(N[S+](=O)([O-])c3ccccc3)CC2)n1	32µM	x	n	32µM	x
Cc1cc(C)c(CNC(=O)c2cc(-c3ccccc3C)cc3c2OCCN3C)c(=O)[nH]1	44.7µM	n	n	89.1µM	n
COc1ccc(CN2CC(c3nc(Cc4cccnc4)no3)C2)c(OC)c1	15.8µM	n	n	u	u
CC(=O)NCc1nnc2n1C(C(=O)Nc1ccc(C)cc1)CC2 (configuration not stated)	n	x	n	n	x
CN1Cc2c(cc(N3CCOCC3)nc2-c2cccc(C(F)(F)F)c2)C1=O	5.6µM	n	u	n	n
O=C(NCc1ccc(Cl)cc1)c1ccc2nnc(-c3ccc(Cl)cc3Cl)n2c1	32µM	x	n	u	x
O=c1[nH]c(C2CCCN(Cc3ccc(-c4ccccc4)cc3)C2)nc2ccc(F)cc12 (configuration not stated)	u	n	n	32µM!	u
O=C1CC(c2noc(Cc3ccc(F)cc3)n2)CN1c1ccc(F)c(Cl)c1 (configuration not stated)	17.8µM	n	n	22.4µM	n
Cc1ccc2nc(C3CCCN(Cc4ccc(-c5cncnc5)cc4)C3)[nH]c(=O)c2c1 (configuration not stated)	n	n	n	n	n
NCC(CNc1nc(Nc2cccc(NC(=O)N3CCCC3)c2)ncc1I)C(=O)c1cccs1 (configuration not stated)	x	x	n	x	x
O=C(NC1CCCC1)N1CCC(c2nn(-c3ccccn3)c(=O)[nH]2)CC1	n	x	n	n	x
COCCCNC(=O)c1nc2sccn2c1-c1ccc(C(F)(F)F)cc1	u	x	n	n	x

From PubChem BioAssay
